USP2a inh – qHTS Assay for Inhibitors of Ubiquitin-specific Protease USP2a; USP2a enzymatic assay, qHTS inhibition; actives 0.1% (n = 60,000); AID 927, 2007; Potency, µM (highest dose often 38.3 µM), usual class: inhibitors; also: nearly all actives have a fitted effect of over 60% in size
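Coupled readout: USP2-cleaved Ub-PLA2 (20nM final) turns over NBD C6-HPC (20uM final), Ex 460nm/Em 535nm after 2.5 h, time-zero read flagging artifacts. Enzyme (20nM final, pH 8.0 Tris) given 30 min RT with compound first; NEM defines full inhibition.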
BRCT PPI green – qHTS Assay for Inhibitors of BRCT-Phosphoprotein Interaction (Green Fluorophore) | AID 875, 2007 | Breast cancer type 1 susceptibility protein (Homo sapiens), P38398 | Potency, µM (titrated, usually from 76.9 µM), hits mostly inhibitors | actives 0.05% (n = 75,000) | BRCA1 BRCT-phosphopeptide binding, green fluorescence polarization
Target sequence (P38398 whole entry, looked up): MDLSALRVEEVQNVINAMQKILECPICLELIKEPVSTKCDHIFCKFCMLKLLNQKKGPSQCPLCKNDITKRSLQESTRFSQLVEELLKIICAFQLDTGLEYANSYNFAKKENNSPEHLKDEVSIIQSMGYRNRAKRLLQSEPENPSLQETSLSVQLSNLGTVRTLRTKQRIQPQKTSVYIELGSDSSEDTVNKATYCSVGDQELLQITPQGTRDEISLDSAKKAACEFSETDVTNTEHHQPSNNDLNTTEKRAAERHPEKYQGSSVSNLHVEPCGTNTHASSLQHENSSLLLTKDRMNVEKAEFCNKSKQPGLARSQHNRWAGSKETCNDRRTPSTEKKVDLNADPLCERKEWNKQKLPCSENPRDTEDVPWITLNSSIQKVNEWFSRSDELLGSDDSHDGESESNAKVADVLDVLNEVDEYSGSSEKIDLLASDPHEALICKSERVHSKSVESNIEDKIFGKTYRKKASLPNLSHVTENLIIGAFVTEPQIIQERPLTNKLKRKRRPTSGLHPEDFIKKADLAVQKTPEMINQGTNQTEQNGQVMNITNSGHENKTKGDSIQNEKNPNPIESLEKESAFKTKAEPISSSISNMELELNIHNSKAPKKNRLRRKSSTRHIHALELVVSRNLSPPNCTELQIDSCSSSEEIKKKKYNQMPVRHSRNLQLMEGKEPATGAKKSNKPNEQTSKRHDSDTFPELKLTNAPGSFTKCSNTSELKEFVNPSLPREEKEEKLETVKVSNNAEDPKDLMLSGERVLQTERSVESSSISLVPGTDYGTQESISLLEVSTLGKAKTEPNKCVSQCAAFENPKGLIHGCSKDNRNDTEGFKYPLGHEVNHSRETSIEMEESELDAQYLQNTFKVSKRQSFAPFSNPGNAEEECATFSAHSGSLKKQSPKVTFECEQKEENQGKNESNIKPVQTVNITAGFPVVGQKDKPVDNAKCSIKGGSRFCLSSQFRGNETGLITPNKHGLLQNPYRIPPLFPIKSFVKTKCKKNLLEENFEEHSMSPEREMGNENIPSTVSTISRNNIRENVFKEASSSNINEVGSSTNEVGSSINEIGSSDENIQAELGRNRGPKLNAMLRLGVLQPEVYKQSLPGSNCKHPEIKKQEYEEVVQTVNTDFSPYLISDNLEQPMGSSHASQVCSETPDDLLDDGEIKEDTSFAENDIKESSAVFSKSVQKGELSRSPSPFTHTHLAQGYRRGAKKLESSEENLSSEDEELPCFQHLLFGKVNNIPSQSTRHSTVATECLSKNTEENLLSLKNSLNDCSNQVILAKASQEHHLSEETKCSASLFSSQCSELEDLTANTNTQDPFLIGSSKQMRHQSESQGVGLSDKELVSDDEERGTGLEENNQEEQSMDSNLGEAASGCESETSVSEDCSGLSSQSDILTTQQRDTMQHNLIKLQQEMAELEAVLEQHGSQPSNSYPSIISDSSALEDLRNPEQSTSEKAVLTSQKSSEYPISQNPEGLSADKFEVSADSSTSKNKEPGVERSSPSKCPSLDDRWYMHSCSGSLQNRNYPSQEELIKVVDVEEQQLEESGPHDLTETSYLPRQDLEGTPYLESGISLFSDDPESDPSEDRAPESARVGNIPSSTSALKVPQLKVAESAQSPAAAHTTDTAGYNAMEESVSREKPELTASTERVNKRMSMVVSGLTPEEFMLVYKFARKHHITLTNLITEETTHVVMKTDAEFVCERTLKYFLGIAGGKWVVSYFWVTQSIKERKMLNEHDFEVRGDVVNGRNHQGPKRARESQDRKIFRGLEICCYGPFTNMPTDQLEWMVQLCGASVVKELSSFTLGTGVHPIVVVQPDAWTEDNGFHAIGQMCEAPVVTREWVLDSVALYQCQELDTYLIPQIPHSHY
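Fluorescence polarization: His-tagged BRCT (~35 kDa BRCA1 C-terminus, 250 nM) bound to 100 nM fluorescein-labeled phosphorylated 10-aa BACH1 peptide, pH 7.3 phosphate buffer with DTT and Tween 20. Compounds incubated 12 min at room temperature; inhibition read as lowered polarization.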
YjeE inh – qHTS Assay for Inhibitors of YjeE; actives 0.05% (n = 71,000); purified YjeE enzyme, qHTS inhibition assay; tRNA threonylcarbamoyladenosine biosynthesis protein TsaE (Escherichia coli (strain …; Potency, µM
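Purified YjeE (10 uM) with BODIPY Texas Red-labeled ADP probe (2 uM); compounds pin-transferred, 15 min at room temperature. Binding inhibition read as decreased fluorescence polarization; ADP titration as control.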
Hsp90 Hop PPI – qHTS Assay for Disrupters of an Hsp90 Co-Chaperone Interaction; Hsp90 C-terminal peptide / TPR2A (Hop) interaction, human; AlphaScreen TPR2A-His6 binding biotin-Hsp90 C-terminal peptide; Potency, µM (highest dose often 57 µM); actives 0.44% (n = 71,000); AID 595, 2007; active = well fitted curve in either direction with a large enough effect; inconclusive = small, poorly fitted or top-dose-only effect, or another doubt
BRCT inh red – qHTS Assay for Inhibitors of BRCT-Phosphoprotein Interaction (Red Fluorophore) | Breast cancer type 1 susceptibility protein (Homo sapiens), P38398 | BRCT-phosphopeptide binding, red fluorescence polarization | Potency, µM (highest dose often 76.9 µM), hits mostly inhibitors | actives 0.03% (n = 75,000) | AID 892, 2007
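Fluorescence polarization: 100 nM His-tagged BRCA1 BRCT with 100 nM TAMRA-labelled phospho-BACH1 decapeptide, phosphate buffer pH 7.3 with 150 mM NaCl, DTT, 0.01% Tween 20; 12 min RT. Binding inhibition seen as FP decrease.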
A number is an active result; – = inactive; ? = inconclusive; · = no result shown; ! = repeats disagree; [ ] = remark or other dose. Only some compounds are listed: those with a hit (about 0.46% of all), similar ones and a draw of the others. Unless noted, calls follow the shape of the dose curve; as a rule, active = well fitted curve in the direction sought with a large enough effect; inconclusive = small, poorly fitted or top-dose-only effect, or another doubt; inactive = no such curve, though single readings can be large; an effect the other way counts as inactive or inconclusive.

SMILES	USP2a inh	BRCT PPI green	YjeE inh	Hsp90 Hop PPI	BRCT inh red
C[C@@H]1O[C@@H](n2cc(F)c(=O)[nH]c2=O)[C@H](O)[C@@H]1O	–	–	–	–	–
CCc1cccc2c3c([nH]c12)[C@](CC)(CC(=O)O)OCC3	·	·	–	–	·
CO[C@@]12C[C@@H](COC(=O)c3cncc(Br)c3)CN(C)[C@H]1Cc1cn(C)c3cccc2c13	–	–	–	10µM!	–
COCc1cc(CN2CCCC2)c(O)c2ncccc12	–	–	–	3.16µM	–
Oc1cc(Cc2ccccc2)cnc1CN1CCCCC1	–	–	–	–	–
O=C1c2ccccc2-c2onc3ccc(NCCCn4ccnc4)c1c23	–	0.794µM	25.1µM	25.1µM	0.631µM
Oc1ccc(CNc2ccccc2F)c2cccnc12	–	–	–	5.01µM	–
Cn1c(SCC(=O)c2ccccc2)nc2cccnc21	–	–	–	–	–
Cc1cc(C)c(C#N)c(SCC(=O)OC2CCCCC2)n1	·	–	–	31.6µM	–
COc1ccc(C(=O)N2CCC3(CCCN(C(=O)NC(C)C)C3)CC2)cc1	10µM	–	–	–	–
Cc1ccc2nc(-c3ccc(N)cc3)sc2c1S(=O)(=O)O	·	–	–	–	–
NS(=O)(=O)c1ccc(NC(=O)CCC2CCCCC2)cc1	·	–	–	–	–
Cc1ccc2c(c1)c1c3n2CCN[C@H]3CCC1	–	–	–	–	–
O=C(O)[C@@H]1CCCN[C@H]1C(=O)O	–	–	–	–	–
C[C@@]12CCC(=O)C=C1CC[C@H]1[C@@H]2[C@@H](O)C[C@]2(C)[C@@H]1CC[C@@]2(O)C(=O)CO	·	–[15.4 µM]	–	–[11 µM]	–[15.4 µM]
Nc1ccc(-c2ccc(Nc3cc(S(=O)(=O)O)c(N)c4c3C(=O)c3ccccc3C4=O)cc2)c(S(=O)(=O)O)c1	·	–[15.4 µM]	–	–[11 µM]	–[15.4 µM]
S=C(Nc1ccccn1)c1ccccn1	–	–	–	10µM	–
O=c1c(-c2cccs2)nc2cnc(N3CCOCC3)nc2n1-c1ccccc1	–	–	–	3.16µM	–
Oc1c(CN2CCCCC2)cc(COCc2ccccc2)c2cccnc12	–	–	–	2.51µM	–
C1=CC2c3ccccc3NC(c3ccncc3)C2C1 (stereo unspecified)	·	–	–	?	–
COc1ccc(-n2c(=O)c(-c3cccs3)nc3cnc(N4CCOCC4)nc32)cc1	–	–	–	–	–
COC1=C(OC)C(=O)c2ccccc2C1=O	–	–	–	–	–
C=C(CO)[C@H]1Cc2c(ccc3c(=O)c4c(oc23)COc2cc(OC)c(OC)cc2-4)O1	·	·	–	–	·
CC(C)n1c(Nc2ccccc2)nc2ccccc21	–	–	–	–	–
O=C(Oc1c(CN2CCOCC2)cc(Cl)c2cccnc12)c1ccc(F)cc1	–	–	–	12.6µM	–
SMILES	USP2a inh	BRCT PPI green	YjeE inh	Hsp90 Hop PPI	BRCT inh red
O=C(O)c1cc(O)c2c(c1)[C@H]([C@H]1c3cc(C(=O)O)cc(O)c3C(=O)c3c(O[C@@H]4OC(CO)C(O)C(O)C4O)cccc31)c1cccc(O[C@@H]3OC(CO)C(O)C(O)C3O)c1C2=O (stereo partly specified)	12.6µM	–[3.08 µM]	·	·	6.31µM
CCC(Cl)CC(Cl)C(Cl)C(Cl)C(Cl)C(C)Cl (stereo unspecified)	·	–	–	31.6µM	–
CC(C)n1c2ccccc2c2nc3ccccc3nc21	–	–	–	31.6µM	–
COc1ccccc1C[C@@H](Cc1nc2ccccc2[nH]1)c1nc2ccccc2[nH]1	·	·	–	–	·
CCc1cccc2nc3c(c([Si](CC)(CC)CC)c12)Cn1c-3cccc1=O	·	–	–	25.1µM	–
CN(C)c1ncc2nc(-c3ccccc3)c(=O)n(C)c2n1	–	–	–	12.6µM	–
CN(C)c1ccc(C(=C2C=CC(=[N+](C)C)C=C2)c2ccc(N(C)C)cc2)cc1	10µM	–[3.08 µM]	5.01µM	?	–
O=C(O)c1ccc(Cl)c2c1C1C=CCC1C(c1ccccn1)N2 (stereo unspecified)	·	31.6µM	39.8µM	?	31.6µM
Cc1nc(NCCCn2ccnc2)c2ccccc2n1	–	–	–	–	–
O=C1c2ccccc2C(=O)c2c(NC3CCCCC3)ccc(Nc3ccc(S(=O)(=O)O)cc3)c21	·	–[15.4 µM]	12.6µM	3.98µM	–[15.4 µM]
Cc1ccc2c(c1)c1c(n2C)C(C(N)=O)CCC1 (stereo unspecified)	6.31µM	–	–	–	–
COc1ccccc1N1CCN(Cc2cc(Br)c(O)c3ncccc23)CC1	·	–	–	–[2.3 µM]	–
Oc1c(CN2CCN(c3ccccn3)CC2)cc(Cl)c2cccnc12	–	–	–	7.94µM	–
C/C=C\C1=C(CO)C(=O)[C@@H]2OC2C1=O (stereo partly specified)	·	–[15.4 µM]	·	·	–[15.4 µM]
COc1ccc(-c2cc3nc(-c4ccccc4)cc(N4CCC5(CC4)OCCO5)n3n2)cc1	–	–	–	15.8µM	–
COc1cccc(Cn2c(=O)c(-c3ccccc3)nc3cnc(N(C)C)nc32)c1	–	–	–	10µM	–
Oc1ccc(COCc2ccccc2)c2cccnc12	–	–	–	25.1µM	–
Cc1cc(C)c(/C=C2/C(=O)Nc3ccccc32)[nH]1	–	?	–	?	–
O=NC1=C(c2c(O)[nH]c3ccccc23)CCCC1	–	–	–	–	–
COc1c(O)cc2oc3cc(O)c(CC=C(C)C)c(O)c3c(=O)c2c1CC=C(C)C	10µM!	–	–	–	–
O=C(Nc1ccccc1)Nc1ccccn1	–	–	–	–	–
CN(C)c1ccc(C(=C2C=CC(=[N+](C)C)C=C2)c2ccccc2)cc1	·	–[15.4 µM]	–	?	–[15.4 µM]
CCCCOc1ccc(-c2nnn(C(C)C(=O)OCC)n2)cc1 (stereo unspecified)	–	–	–	?	–
CN(C)CCCO[C@H]1[C@H]([C@H](O)CO)O[C@H]2OC(C)(C)O[C@@H]21	–	–	–	–	–
Cn1c(SCc2cccnc2)nc2cccnc21	5.01µM	–	–	–	–
SMILES	USP2a inh	BRCT PPI green	YjeE inh	Hsp90 Hop PPI	BRCT inh red
CCCCOc1ccc(-c2nnn(C(C)(C)C(=O)OC)n2)cc1	–	–	–	25.1µM	–
O=C(N/N=C\c1ccccc1O)c1ccccc1O	·	–	–	10µM	–
O=C(N/N=C/c1ccccc1O)c1cc(-c2ccccc2)n[nH]1	·	–	·	·	–
COc1ccc2noc3c2c1C(=O)c1ccccc1-3	–	3.16µM	–	?	–
CCCOc1ccccc1-c1nc2n[nH]nc2c(=O)[nH]1	10µM	–[3.08 µM]	–	–	–
O=C(CCCCCCCCCCCCC1CCCC1)Nc1ccc(S(=O)(=O)c2ccc(NC(=O)CCCCCCCCCCCCC3CCCC3)cc2)cc1	25.1µM	–[3.08 µM]	·	·	–
O=Nc1c(-c2c(O)[nH]c3ccccc23)[nH]c2ccccc12	?	–	–	12.6µM!	–

Source: PubChem BioAssay
